{"source": "PubChem BioAssay (NCATS)", "note": "Results filed as inconclusive are left out. Unmarked numbers belong to inactive results. Calls of active or inactive are those of the source. Calls follow the shape of the dose curve; as a rule, active = well fitted inhibition curve with a large enough effect; inconclusive = small, poorly fitted or top-dose-only effect; inactive = no such curve, though single readings can be large or run the other way. Potency is read from the fitted curve at half-maximal effect."}
{"assay": "qHTS assay for measurement of the activity of small molecule inhibitors on Zika virus induced Caspase-3 activity in human iPSC derived neural progenitor cells (hNPCs) (AID 1224857); also: nearly all actives have a fitted effect of over 65% in size; as to activity change, negative = inhibition: % of control where 0% means no effect", "conditions": "hNPCs ZIKV-induced caspase-3/7, Caspase-Glo luminescence, 6 h; series mostly up to 45.7 µM; activity change, negative = inhibition: at the top concentration", "excerpt": "National Center for Advancing Translational Sciences [NCATS]\nJohns Hopkins University School of Medicine\nIncrease in the Caspase-3 activity indicates an activation of apoptosis cell death pathway caused by Zika virus infection in certain types of neuronal cells including human neural progenitor cells (hNPCs), astrocytes, and astrocytoma cell line (SNB-19). This cell-based caspase-3 activity assay measures the increased caspase-3 activity in the human iPSC derived neural progenitor cells (hNPCs) after a 6-hour Zika virus infection with a luminescence readout. A decrease in the luminescence signal in this assay by small molecule treatment indicates an inhibitory effect of that small molecule on the Zika virus induced caspase-3 activity that may correlate with its effect on reduction of Zika virus caused cell death.\nThe medium for hNPCs consists of DMEM/F12, N2 supplement (ThermoFisher, Cat.# 17502048), NEAA (ThermoFisher, Cat. # 11140050), 2 ug/ml heparin, 2 uM cyclopamine, and B27 (ThermoFisher, Cat. # 17504044). A Caspase-Glo 3/7 assay kit (catalog number G8092; Promega, Madison, WI) was used to detect caspase-3 activity induced by Zika virus infection in human cells. The reagent mixture was reconstituted as described in the protocol from the manufacturer. Polystyrene tissue culture treated and PDL coated white plates were obtained from Greiner Bio-One (Monroe, NC). Cells were seeded in 384- or 1536-well assay plates and cultured at 37 C with 5% CO2 for 16 to 20 hours. The typical cell seeding density in the 1536-well plate assay is 350 cells/well in 3 ul medium for hNPCs in tissue culture treated plates. Compounds were added to cells and incubated for one hour before addition of ZIKV solution to cells (2 FFU/cell). After incubation at 37 C with 5% CO2 for 6 hours, the reagent mixture of Caspase-Glo 3/7 assay kit was added to each well, followed by incubation at room temperature for 30 minutes. The luminescence intensity of the assay plates was measured using a ViewLux plate reader (PerkinElmer). Data were normalized by using the cell-containing wells without ZIKV as a negative control (0% induction of caspase 3/7 activity) and wells containing ZIKV infected cells (Caspase-3 activity induced) as a positive control (100% induction of caspase 3 activity). The percentage inhibitions of the increased Caspase-3 activity by small molecule inhibitors were then calculated.", "units": {"activity change, negative = inhibition": "%"}}
{"smiles": "CN1CC(=O)NC1=NC(=O)Nc1cccc(Cl)c1", "activity change, negative = inhibition": 56.8}
{"smiles": "N[C@@H](CC(=O)N1CCn2c(nnc2C(F)(F)F)C1)Cc1cc(F)c(F)cc1F", "activity change, negative = inhibition": 2.93}
{"smiles": "COc1nccc(-c2c(-c3ccc(F)cc3)ncn2C2CCNCC2)n1", "activity change, negative = inhibition": 45.5}
{"smiles": "CN1CCN(c2cccc(Nc3nc4c(-c5ccc(S(C)(=O)=O)cc5)cccn4n3)c2)CC1", "activity change, negative = inhibition": 5.92}
{"smiles": "COc1ccc2cc1Oc1ccc(cc1)C[C@H]1c3cc(c(OC)cc3CCN1C)Oc1c(OC)c(OC)cc3c1[C@H](C2)N(C)CC3", "activity change, negative = inhibition": -21.6}
{"smiles": "Cc1ccc2c(=O)c3cccc(CC(=O)O)c3oc2c1C", "activity change, negative = inhibition": -6.51}
{"smiles": "CC[C@H](NC(=O)[C@H](C)NC)C(=O)N1C[C@@H](O)C[C@H]1Cc1c(-c2[nH]c3cc(F)ccc3c2C[C@H]2C[C@H](O)CN2C(=O)[C@H](CC)NC(=O)[C@H](C)NC)[nH]c2cc(F)ccc12", "activity change, negative = inhibition": -5.82}
{"smiles": "COc1cc2nccc(Oc3ccc(NC(=O)Nc4ccc(F)cc4F)c(F)c3)c2cc1OC", "activity change, negative = inhibition": -15}
{"smiles": "CCCCC(F)(F)[C@@]1(O)CC[C@H]2[C@H](CC(=O)[C@@H]2CCCCCCC(=O)O)O1", "activity change, negative = inhibition": -9.31}
{"smiles": "CN(C(Cc1ccc(OS(=O)(=O)c2cccc3cnccc23)cc1)C(=O)N1CCN(c2ccccc2)CC1)S(=O)(=O)c1cccc2cnccc12", "note": "(stereo not given)", "activity change, negative = inhibition": 20}
{"smiles": "O=C1NC(=O)C(=Cc2ccc(-c3ccc(F)cc3O)o2)S1", "Potency": "16.6 µM (active)"}
{"smiles": "CCC(C)SSc1ncc[nH]1", "note": "(stereo not given)", "Potency": "26.4 µM (active)"}
{"smiles": "COc1ccc2c(c1)c(C1=C(c3c[nH]c4ccccc34)C(=O)NC1=O)cn2CCCN(C)C", "activity change, negative = inhibition": 93.4}
{"smiles": "CN(CC=CC#CC(C)(C)C)Cc1cccc2ccccc12", "activity change, negative = inhibition": 215}
{"smiles": "Cc1c(-c2cccc3c(CCCOc4cccc5ccccc45)c(C(=O)O)n(Cc4cccnc4)c23)c(COc2ccc(N3CCN([S+](=O)([O-])N(C)C)CC3)cc2)nn1C", "activity change, negative = inhibition": 20.7}
{"smiles": "O=C1NC(=O)C(c2cnc3ccccn23)=C1c1cn2c3c(cccc13)CN(C(=O)N1CCOCC1)CC2", "activity change, negative = inhibition": 36.1}
{"smiles": "Fc1ccc(CNc2ncnc3ccc(F)cc23)cc1", "activity change, negative = inhibition": 29.8}
{"smiles": "CCC(=C(CC)c1ccc(O)cc1)c1ccc(O)cc1", "activity change, negative = inhibition": 35}
{"smiles": "Fc1ccc(C(c2ccc(F)cc2)N2CCN(CC=Cc3ccccc3)CC2)cc1", "activity change, negative = inhibition": 5.26}
{"smiles": "OCCn1cc(-c2ccc3c(c2)CCC3=NO)c(-c2ccncc2)n1", "activity change, negative = inhibition": 3.06}
{"smiles": "COC1CCC(C(=O)c2ccc3nc4c(cc3c2)CCCO4)CC1", "note": "(stereo not given)", "activity change, negative = inhibition": 2.41}
{"smiles": "O=C(Nc1cccc(Cl)c1)Nc1ncc(CCNc2ncnc3ccsc23)s1", "activity change, negative = inhibition": -1.07}
{"smiles": "O=S(=O)(NCCNCC=Cc1ccc(Br)cc1)c1cccc2cnccc12", "activity change, negative = inhibition": 67.8}
{"smiles": "COc1cc(CNC(=O)CCCCC=CC(C)C)ccc1O", "activity change, negative = inhibition": 5.5}
{"smiles": "CC(C)c1onc(-c2c(Cl)cccc2Cl)c1COc1ccc(C=Cc2cccc(C(=O)O)c2)c(Cl)c1", "activity change, negative = inhibition": -3.98}
{"smiles": "CNC(=O)c1cc(COc2nnc(Nc3ccc(Cl)cc3)c3ccoc23)ccn1", "activity change, negative = inhibition": -6.92}
{"smiles": "C[C@H]1COC2=C1C(=O)C(=O)c1c2ccc2c1CCCC2(C)C", "activity change, negative = inhibition": 48.2}
{"smiles": "N#Cc1ccc(Oc2ccc3c(c2)COB3O)cc1", "activity change, negative = inhibition": 22}
{"smiles": "CCC(=O)OCC(=O)[C@@]1(OC(=O)CC)[C@@H](C)C[C@@H]2[C@H]3CCC4=CC(=O)C=C[C@]4(C)[C@@]3(F)[C@@H](O)C[C@@]21C", "activity change, negative = inhibition": 9.06}
{"smiles": "CNC(=O)[C@H](CC1=CN=C2C=CCC=C12)NC(=O)[C@@H](CC(=O)NO)CC(C)C", "activity change, negative = inhibition": 1.24}
{"smiles": "COc1cc(C=CC(=O)O)ccc1O", "activity change, negative = inhibition": 6.94}
{"smiles": "C#C[C@]1(O)CC[C@H]2[C@H]3CCc4cc(OC)ccc4[C@H]3CC[C@@]21C", "activity change, negative = inhibition": 14.8}
{"smiles": "CC(C)(C)c1nc(-c2cccc(NS(=O)(=O)c3c(F)cccc3F)c2F)c(-c2ccnc(N)n2)s1", "activity change, negative = inhibition": -5.74}
{"smiles": "C[C@@H](O[C@H]1OCCN(Cc2n[nH]c(=O)[nH]2)[C@@H]1c1ccc(F)cc1)c1cc(C(F)(F)F)cc(C(F)(F)F)c1", "Potency": "8.33 µM (active)"}
{"smiles": "Cc1cc(NC(=O)Nc2ccc(N(C)C)cc2)c2cc(F)cc(F)c2n1", "activity change, negative = inhibition": -3.86}
{"smiles": "Cn1cnc(-c2cc3nccc(Oc4ccc(NC(=S)NC(=O)Cc5ccccc5)cc4F)c3s2)c1", "activity change, negative = inhibition": 2.58}
{"smiles": "CC[C@]1(O)C[C@H]2CN(CCC3=c4ccccc4=N[C]3[C@@](C(=O)OC)(c3cc4c(cc3OC)N(C)[C@H]3[C@@](O)(C(N)=O)[C@H](O)[C@]5(CC)C=CCN6CC[C@]43[C@@H]65)C2)C1", "activity change, negative = inhibition": -11.5}
{"smiles": "CN[C@@H](C)[C@H]1[C@H](O)C[C@@]2(C)[C@@H]3CC[C@H]4C(C)(C)[C@@H](NC)CC[C@@]45C[C@@]35CC[C@]12C", "activity change, negative = inhibition": 5.8}
{"smiles": "CCN(CC)CCCCNc1nc2cc(Cl)c(Cl)cc2nc1-c1ccc(-c2cccs2)s1", "activity change, negative = inhibition": 98.8}
{"smiles": "CC(C)(O)CC(=O)NCCn1ccc2ncnc(Nc3ccc(Oc4cccc(C(F)(F)F)c4)c(Cl)c3)c21", "activity change, negative = inhibition": -1.23}
